# High-throughput results from PubChem.
# Most compounds without a hit are left out; they make up all but 4.3% or so of the library.
# SMARCA2 activ: SMARCA2 function activation, primary screen; activation, % at 9.1 µM; AID 652017; MG213 cells, MMTV-luciferase reporter, dexamethasone, overnight; 370,000 tested, 1% active; in the data active = activation above about 7.8%;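 also: 0% = vehicle wells and 100% = reference activator wells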
# HSF1 activator: increases HSF-1 driven luciferase reporter signal; NIH3T3-HGL HSF-1 luciferase reporter, MG132, 8 h; 100% = twice DMSO control signal; AID 504408; activation, % at 9 µM; 300,000 tested, 1.7% active;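 active = mean replicate activation of at least 50% with a set share of replicates each reaching 50%; inconclusive = only one of those two conditions met; inactive = mean below 50% and too few replicates reaching it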;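 also: 0% = median of the neutral control wells and 100% = twice that signal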
# esBAF inh: SWI/SNF esBAF complex inhibition; mouse ES cells, Bmi1-luciferase knock-in reporter, 24 h; 100% = twice the neutral-well signal; reporter increase, % at 12.5 µM; 350,000 tested, 2% active; AID 602393; in the data active = activation above about 40%; inconclusive = no clear call, values can overlap the other calls;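 also: 0% = median of the plate's neutral control wells and 100% = double that signal; a rise in the Bmi1 reporter signal indicates esBAF inhibition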
# MITF TRPM1 HTS: MITF TRPM1 promoter activation in melanoma cells; AID 588334; activation, % at 12.5 µM; SK-MEL-5 TRPM1-promoter luciferase, 24 h; % of positive control, neutral wells = 0; 300,000 tested, 0.75% active;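 active = mean activation of at least 80% with every replicate also reaching 80%; inconclusive = mean reaches 80% but some replicate falls short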;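 also: 0% = neutral control wells and 100% = parthenolide positive control wells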
# HSF1 inh: HSF1 inhibition; 300,000 tested, 0.77% active; activity change, negative = inhibition, % at 7.5 µM (by protocol); NIH3T3-HGL HSE-luciferase, MG132-induced, luminescence 8 h; stronger effect = lower value;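 active = more than half of replicate wells show activity change below -50%, luminescence cut by over half; inconclusive = some wells, but at most half, below -50%; inactive = no replicate well below -50%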;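 also: luciferase reports HSF-1 transcriptional activity via heat shock element; 0% = median of DMSO wells and -100% = zero luminescence signal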
# Wnt act: Wnt/beta-catenin pathway activation | Wnt/beta-catenin reporter cell assay, activator, plate reader | activation, % at 9.35 µM | 300,000 tested, 1.2% active; in the data active = activation above about 30%, passing the limit was not always enough; inconclusive = no clear call, values can overlap the other calls;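 also: 0% = neutral control wells and 100% = positive control wells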
# Starred values were filed as active, the others as inactive; ? = inconclusive; . = no result given.
SMILES,SMARCA2 activ,HSF1 activator,esBAF inh,MITF TRPM1 HTS,HSF1 inh,Wnt act
Cn1nccc1-c1ccc(C(=O)Nc2cccc(NS(C)(=O)=O)c2)c2occc12,-3,.,46*,.,.,4
COc1ccc(C(=O)N=c2sc3c(C)ccc(OC)c3n2C)cc1OC,6,62*,36,99*,42,?
C[C@@H]1CN([C@H](C)CO)C(=O)c2cccc(NS(C)(=O)=O)c2O[C@H]1CN(C)S(=O)(=O)c1cccs1,.,.,-2,.,.,.
Cc1ccc(NC(=S)NC(=O)c2ccccc2)cc1NC(=S)NC(=O)c1ccccc1,3,41,28,-16,20,9
CC(/C=C/c1ccco1)=N\NC(=O)COc1ccc(C)c(C)c1,3,78*,.,-11,67,-1
CN(N=Nc1cccc([N+](=O)[O-])c1)c1ccccc1,1,19,?,45,11,13
CCN1C(=O)c2cccc3c(S(=O)(=O)Nc4ccccc4)ccc1c23,.,59*,-5,.,32,.
CCCC(=O)Nc1ccc2c(c1)C(=O)N(C)C[C@H](OC)[C@@H](C)CN(Cc1nccs1)[C@@H](C)CO2,.,.,-5,.,.,.
Cc1ccc(C)c(-c2nnc(NC(=O)CCS(=O)(=O)c3ccccc3)o2)c1,2,41,.,-3,19,3
COc1cc([N+](=O)[O-])c2ncsc2c1,-1,-48,.,7,-40,1
Clc1ccccc1CN(Cc1ccco1)Cc1nnnn1C1CCCC1,-2,69*,-3,-8,31,-4
Cc1ccccc1-c1cc(=O)c2c(O)cccc2o1,1,57*,9,8,27,1
Cc1nn(C)c(C)c1/C=C/C(=O)c1cccs1,2,15,19,.,1,39*
CC(=O)c1cccc(NC(=O)COC(=O)c2ccccc2C)c1,6,20,44*,97*,8,17
O=c1c(-c2cnn(-c3ccccc3)c2)coc2cc(O)ccc12,.,94*,105*,76,73,.
COC(=O)CN1C(c2ccc(OC)cc2)=Nc2ccc(Cl)cc2C1c1ccccc1 (centres undefined),-1,18,.,-3,-1,.
O=C(NCC[C@@H]1CC[C@H](NC(=O)C2CCC2)[C@@H](CO)O1)c1cc(Cl)cc(Cl)c1,.,.,7,.,.,.
CSc1nsc(SCC(=O)N2CCCCC2)n1,3,-22,51*,52,5,14
O=C(C[C@@H]1C[C@@H]2c3cc(NC(=O)Cc4ccncc4)ccc3O[C@@H]2[C@@H](CO)O1)NCc1ccccn1,.,.,3,.,.,.
Brc1ccc(-c2noc(COc3ccc4c(c3)CCC4)n2)o1,2,18,-5,.,7,1
Fc1cccc(/C=N/Nc2cc(N3CCOCC3)ncn2)c1,1,20,26,98*,2,26
COc1ccccc1N1CCN(C(c2ccc(N(C)C)cc2)c2nnnn2CCc2ccccc2)CC1 (centres undefined),-2,-78,-12,-6,-72*,-5
OC(CNCc1cccc(Cl)c1)c1ccccc1 (centres undefined),2,72*,.,-4,25,.
C[C@@H]1CN([C@@H](C)CO)C(=O)CCCn2cc(nn2)CO[C@@H]1CN(C)C(=O)Nc1cccc(F)c1,.,.,5,.,.,.
CCc1ccc(NC(=O)C2C3CCC(O3)C2C(=O)O)cc1 (centres undefined),-1,-74,24,.,-70*,0
SMILES,SMARCA2 activ,HSF1 activator,esBAF inh,MITF TRPM1 HTS,HSF1 inh,Wnt act
Cn1c(-c2ccc3c(c2)OCO3)cc(=O)c2ccccc21,2,-6,0,.,1,-1
CC1(C)CSC(=NCCc2ccccc2)N1C(=O)c1ccc(C#N)cc1,-1,-4,.,14,-9,8
CCOc1ccc(NC(=O)C(=S)NC2CCCCC2)cc1,-1,22,.,136*,25,-1
Cc1ccc(-c2ccc3c(c2)O[C@@H](CN(C)Cc2ccncc2)[C@H](C)CN([C@H](C)CO)S3(=O)=O)cc1,.,.,-10,.,.,.
O=C(CSc1nc2ccccc2s1)N1CCCCC1,7,28,82*,74,10,19
CC(=O)c1c(C)[nH]c(C(=O)CSc2nc3ccccc3c(=O)n2CCCN2CCOCC2)c1C,-1,-11,6,.,-5,-3
C/C=C/c1ccc2c(c1)O[C@@H](CN(C)C(=O)Nc1ccc(C(F)(F)F)cc1)[C@H](C)CN([C@@H](C)CO)S2(=O)=O,.,.,-2,.,.,.
O=C(NCCc1ccccc1)c1cnc2ccccc2n1,6,42,-3,85*,18,45*
COc1cccc(-c2ccc3n(c2=O)C[C@H]2[C@H](CO)[C@@H](C(=O)N(C)C)N(C(=O)C4CC4)[C@@H]32)c1,.,.,-1,.,.,.
COCCOC(=O)c1[nH]c2c(c1C)C(=O)C(C(=O)OC)C(C)C2 (centres undefined),0,42,31,73,19,7
CC(C)CN1C(=O)c2ccc(NC(=O)c3ccccc3F)cc2C1=O,0,29,47*,69,5,.
CCC(=O)Nc1cccc(NC(=O)c2ccc3c(c2)OCCO3)c1,1,9,72*,67,6,.
O=S(=O)(Nc1nc2ccccc2nc1N1CCc2ccccc2C1)c1ccc(Br)cc1,7,.,.,34,.,.
O=C(NC(=O)N1CCN(c2ccccc2)CC1)c1ccc(Cl)cc1,6,2,49*,.,13,.
C[C@@H]1CN([C@@H](C)CO)C(=O)c2cc(NC(=O)Cn3cnnn3)ccc2O[C@@H]1CN(C)C(=O)Nc1ccccc1,.,.,4,.,.,.
Cc1nnc(Oc2ccccc2)c2ccccc12,3,7,18,36,-3,4
COc1ccc(NC(=O)c2c(Cl)n(C)c3ccccc23)cc1,3,37,59*,16,24,-1
O=c1[nH][nH]cc1C=Nc1ccccc1O,-2,32,-14,.,13,.
Cc1cccc(OCC(=O)Nc2cc(C)ccc2O)c1,0,181*,0,2,130,.
O=C(Nc1ccc(NC(=O)C2CC2)cn1)c1ccccc1,3,37,-27,-4,6,15
CN1CCN(C(=O)C[C@@H]2CC[C@@H]3[C@H](COC[C@@H](O)CN3C(=O)C3CCCC3)O2)CC1,.,.,0,.,.,.
Nc1ccn([C@@H]2O[C@H](CO)[C@@H](O)[C@@H]2O)c(=O)n1,-1,-19,-44,-15,-6,-5
C[C@H](CO)N1C[C@H](C)[C@H](CN(C)C)Oc2ccc(NC(=O)Cc3cn(C)c4ccccc34)cc2C1=O,.,.,0,.,.,.
COc1ccc(-c2c3c(nc4sc(C(=O)Nc5ccccc5)c(N)c24)CCC3)cc1,-4,14,53*,14,19,36*
